Data on 7 molecules can be found in PubChem BioAssay (Tox21).

The structures appear in SMILES notation. Unmarked numbers belong to inactive results. Records with an inconclusive call do not appear. Activity calls are given as the source filed them. Unless noted, the call rests on the fitted dose curve; in most records, active means well fitted curve in the direction sought with a large enough effect in the repeat runs; inconclusive means weak or mixed curves; inactive means no such curve, though single readings can be large; an effect the other way counts as inactive or inconclusive.

Experiment [1] in a line: qHTS assay for small molecule agonists of the p53 signaling pathway - cell viability (AID 651633; calls by dose curve;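 further: p53RE-bla HCT reporter cells with a stable beta-lactamase p53 reporter; nearly all actives have a fitted effect of over 30% in size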). Put shortly:
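p53RE-bla cells, seeded at 4,000 per well and rested 5 h at 37 C/5% CO2, received compounds in DMSO for 16 h at 37 C. CellTiter-Glo was then added, and luminescence was read after 30 min at room temperature to gauge cytotoxicity.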

A short description of experiment [2]: qHTS assay for small molecules that induce genotoxicity in human embryonic kidney cells expressing luciferase-tagged ATAD5 - cell viability (AID 651634; calls by dose curve; further: nearly all actives have a fitted effect of over 25% in size; further: potency means the concentration at half of the fitted maximal effect). Put shortly: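 After 15.5 hr incubation with compound at 37C, 5% CO2, HEK293T ATAD5-luciferase cells received CellTiter-Fluor reagent; fluorescence intensity was quantified following 30 min at 37C.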
(qHTS replaces the single test concentration by a dilution series.)

The nature of experiment [3]: qHTS assay for small molecule disruptors of the mitochondrial membrane potential - cell viability (AID 720634; calls by dose curve;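 further: human HepG2 liver cancer cells; nearly all actives have a fitted effect of over 20% in size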). The method, boiled down: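 ATP-based luminescent viability readout (CellTiter-Glo, 30 min, room temperature) in HepG2 cells multiplexed with the m-MPI membrane potential dye; compound exposure lasted 1 hr at 37 C.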
Experiment [4] can be described thus: qHTS assay for small molecule disruptors of the mitochondrial membrane potential (AID 720635). The method, boiled down: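 HepG2 cells (2,000/well) attached overnight at 37C, then took compound for 1 hr at 37C, 5% CO2. Mito-MPS dye was added for 30 min; fluorescence was read at 490/535 nm (monomers) and 540/590 nm (aggregates).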
Experiment [5] in a line: qHTS assay to test for compound auto fluorescence at 590 nm (red) in HepG2 cells (AID 720674). Put shortly: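 Compound auto-fluorescence is scored relative to Rose Bengal sodium, measured at 540/590 nm in live HepG2 cultures after 1 hr compound contact (37 C, 5% CO2).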
Experiment [6] in a line: qHTS assay to test for compound auto fluorescence at 535 nm (green) in HepG2 cells (AID 720675).
Experiment [7] can be described thus: qHTS assay to test for compound auto fluorescence at 460 nm (blue) in HEK293 cells (AID 720678). The method, boiled down: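 Auto fluorescence in the blue band was quantified as triamterene equivalency. HEK293 cells were seeded at 2,000/well, dosed after a 4-5 hr attachment, and kept overnight at 37C before the 405/460 nm reading.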
The nature of experiment [8]: qHTS assay to test for compound auto fluorescence at 590 nm (red) in HEK293 cells (AID 720679). Put shortly: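 Autofluorescence equivalency to Rose Bengal sodium, 540/590nm, in HEK293 cells exposed overnight to 23 nL compound per well.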
The nature of experiment [9]: qHTS assay to test for compound auto fluorescence at 535 nm (green) in HEK293 cells (AID 720680).
The nature of experiment [10]: qHTS assay to test for compound auto fluorescence at 460 nm (blue) in HEK293 cell free culture (AID 720681). The method, boiled down: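 Test compounds were pinned into cell-free culture medium (DMEM with 10% FBS) and fluorescence was read directly at Ex/Em 405/460 nm. Signals were expressed as fluorescence equivalents of triamterene, with DMSO vehicle as control.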

Experiment [11] can be described thus: qHTS assay to test for compound auto fluorescence at 535 nm (green) in HEK293 cell free culture (AID 720682). Put shortly: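 Cell-free medium (DMEM, 10% FBS) receives compound or DMSO by pintool. Plate read directly at Ex 485/Em 535 nm. Signal converted to fluorescein equivalency.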
Experiment [12] in a line: qHTS assay to test for compound auto fluorescence at 590 nm (red) in HepG2 cell free culture (AID 720684). Put shortly: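 Ex 540 / Em 590 nm read of compound in cell-free MEM (10% FBS). Rose Bengal sodium reference.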
Experiment [13] is described as follows: qHTS assay to test for compound auto fluorescence at 460 nm (blue) in HepG2 cell free culture (AID 720685). Put shortly:
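Cell-free plates of MEM plus 10% FBS received 23 nL compound or DMSO vehicle; blue-channel (405/460 nm) intensity scored against triamterene as reference fluorophore.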

Experiment [14] is described as follows: qHTS assay to test for compound auto fluorescence at 535 nm (green) in HepG2 cell free culture (AID 720686).
A short description of experiment [15]: qHTS assay to test for compound auto fluorescence at 460 nm (blue) in HepG2 cells (AID 720687). The method, boiled down: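 Cells (2,000/well in MEM with 10% FBS) attached overnight at 37 C, then were exposed to compound or DMSO for 1 hr at 37 C, 5% CO2. Fluorescence read at Ex/Em 405/460 nm, expressed as triamterene-equivalent signal.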
Experiment [16] deals with Glucocorticoid receptor (Homo sapiens) (UniProt P04150). Description: qHTS assay to identify small molecule agonists of the glucocorticoid receptor (GR) signaling pathway (AID 720691; active means well fitted activation curve with a large enough effect in the signal ratio in the repeat runs, not every such curve was filed as active; the % refers to the signal ratio). To be noted: GR-bla HeLa, beta-lactamase reporter ratio, 18 h; activation: at 62.4 µM (top of the series) unless noted. Put shortly: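 Cells: GR-bla HeLa, endogenous GR with stably integrated GRE-beta-lactamase reporter. Treatment 18 h, 37 C, compounds delivered in DMSO. Detection via LiveBLAzer B/G FRET substrate, 2 h RT, fluorescence intensity.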
Chain of Glucocorticoid receptor (Homo sapiens) (P04150 whole entry, looked up): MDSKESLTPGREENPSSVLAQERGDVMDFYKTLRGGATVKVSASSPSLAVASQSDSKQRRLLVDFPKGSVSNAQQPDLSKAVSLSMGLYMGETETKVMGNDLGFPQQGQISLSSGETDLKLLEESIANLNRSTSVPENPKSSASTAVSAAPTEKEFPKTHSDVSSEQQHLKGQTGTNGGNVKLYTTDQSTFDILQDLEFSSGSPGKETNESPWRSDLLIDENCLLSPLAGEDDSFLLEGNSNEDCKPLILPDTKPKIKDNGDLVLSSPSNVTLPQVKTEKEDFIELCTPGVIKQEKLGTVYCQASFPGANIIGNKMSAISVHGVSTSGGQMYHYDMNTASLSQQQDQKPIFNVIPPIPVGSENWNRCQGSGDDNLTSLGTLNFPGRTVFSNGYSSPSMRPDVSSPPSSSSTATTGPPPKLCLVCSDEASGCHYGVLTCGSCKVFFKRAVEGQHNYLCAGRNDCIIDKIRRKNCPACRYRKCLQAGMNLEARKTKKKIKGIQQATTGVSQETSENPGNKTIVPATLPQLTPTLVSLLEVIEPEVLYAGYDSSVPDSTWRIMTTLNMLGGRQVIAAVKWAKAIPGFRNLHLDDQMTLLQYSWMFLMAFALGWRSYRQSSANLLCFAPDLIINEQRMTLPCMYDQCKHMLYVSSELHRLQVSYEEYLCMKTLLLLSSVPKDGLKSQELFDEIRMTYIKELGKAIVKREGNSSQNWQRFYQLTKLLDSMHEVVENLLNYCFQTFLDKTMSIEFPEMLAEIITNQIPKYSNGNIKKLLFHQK

The nature of experiment [17]: qHTS assay for small molecules that induce genotoxicity in human embryonic kidney cells expressing luciferase-tagged ATAD5 (AID 651632). Further: nearly all actives have a fitted effect of over 15% in size. The method, boiled down:
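Quantitative HTS in HEK293T expressing luciferase-tagged ATAD5, whose levels rise upon DNA damage. Exposure ran 16 hr at 37C and 5% CO2, with luminescence read 30 min after Amplite addition at room temperature.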

The nature of experiment [18]: qHTS assay to test for compound auto fluorescence at 590 nm (red) in HEK293 cell free culture (AID 720683). The method, boiled down: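 Tox21 10K library compounds were pinned into cell-free DMEM with 10% FBS and fluorescence was read at excitation 540 nm. Activity is expressed as Rose Bengal sodium equivalency.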
Experiment [19] addresses Glucocorticoid receptor (Homo sapiens) (UniProt P04150). Description: qHTS assay to identify small molecule antagonists of the glucocorticoid receptor (GR) signaling pathway (AID 720692; active means well fitted inhibition curve with a large enough effect in the signal ratio in the repeat runs, not every such curve was filed as active; the % refers to the signal ratio). Put shortly: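 Quantitative HTS in antagonist format: HeLa cells expressing endogenous GR and a stably integrated GRE-bla reporter, stimulated with 5 nM dexamethasone (final) alongside test compounds for 18 h.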
On the % scale 0 is the no-effect control and ±100 the full control effect.

`C=CC(=O)OCCOCCOCCOCCOC(=O)C=C`: the Potency result in [1], in [3], in [4], in [5], in experiment [6] and in [8] was “inactive” throughout. Moreover, the Potency result in experiment [12], in [14] and in experiment [16] was “inactive” throughout. Besides, in experiment [2], the Potency is 54.8 µM (active). For the same molecule, the result in experiment [7], in [9], in [10], in experiment [11], in [13] and in [15] was inactive.
On to `CCN(CC)CCOC(=O)C(c1ccccc1)C1CCCCC1` (stereo not drawn), for which the Potency entry in [17], in experiment [2], in experiment [3], in experiment [5], in experiment [6] and in experiment [8] was “inactive” throughout. The Potency result in experiment [18], in experiment [12], in [14] and in [16] was “inactive” in each case. Moreover, the call in experiment [7], in experiment [9], in experiment [10], in [11], in experiment [13] and in experiment [15] was inactive.
For `CCCCCCCCCCCc1ccccc1`, the Potency result in experiment [17], in experiment [2], in [3], in experiment [5], in experiment [6] and in experiment [18] was “inactive” throughout. In addition, the Potency entry in [12], in [14] and in [16] was “inactive” in each case. In addition, the molecule was classed as inactive in experiment [7], in experiment [9], in experiment [10], in experiment [11], in experiment [13] and in [15].
In the case of `CCO[C@H](Cc1ccc(OCCc2ccc(OS(C)(=O)=O)cc2)cc1)C(=O)O`, the Potency entry in experiment [17], in experiment [2], in experiment [3], in [4], in experiment [5] and in experiment [6] was “inactive” in each case. In addition, the Potency entry in experiment [18], in experiment [12], in experiment [14], in experiment [16] and in experiment [19] was “inactive” each time. Further, the molecule was classed as inactive in experiment [7], in experiment [9], in [10], in experiment [11] and in experiment [15].
For the molecule `CO[C@@H]1[C@H](OC(=O)/C=C/C=C/C=C/C=C/C(=O)O)CC[C@]2(CO2)[C@H]1[C@@]1(C)O[C@@H]1CC=C(C)C`, the Potency result in experiment [17], in [2], in experiment [3], in experiment [5], in experiment [6] and in experiment [8] was “inactive” in each case. For the same molecule, the Potency result in [18], in experiment [12], in experiment [14] and in experiment [16] was “inactive” in each case. For the same molecule, the call in experiment [7], in experiment [9], in experiment [10], in experiment [11], in [13] and in [15] was inactive.
Turning to `CN(C)c1ccc(/C=C/c2ccc([N+](=O)[O-])cc2)cc1`, the activity change, negative = cytotoxicity in experiment [1] is -6.1% [at 8.08 µM]; in experiment [3], -8.24% [at 8.08 µM]. The activity, negative = cytotoxicity in experiment [2] is 49.6% [at 8.08 µM]. Besides, the fluorescence, relative to Rose Bengal in [5] is 0% [at 3.72 µM]. The figures for the fluorescence, % of fluorescein control in experiment [6] and in experiment [14] were -0.0437% [at 3.72 µM] and -0.0291% [at 3.72 µM], respectively. Besides, the fluorescence, % of triamterene in [7] is 0.0267% [at 3.72 µM]. Further, the fluorescence, % of fluorescent control in experiment [8] was 0.111% [at 3.72 µM]; in experiment [10], -0.202% [at 3.72 µM]; in experiment [18], -0.187% [at 3.72 µM]; in experiment [15], -0.0831% [at 3.72 µM]. The fluorescence, % of fluorescein in experiment [9] was 0.0174% [at 3.72 µM]. The activity change in experiment [11] was -0.151% [at 3.72 µM]. Besides, the fluorescence, % of Rose Bengal in experiment [12] was -0.037% [at 3.72 µM].
Take `Nc1ncn([C@H]2C[C@H](O)[C@@H](CO)O2)c(=O)n1`: the Potency result in experiment [1], in experiment [2], in [3], in [5], in experiment [8] and in [18] was “inactive” in each case. Further, the Potency entry in experiment [12], in [14] and in [16] was “inactive” in each case. Also, the call in experiment [7], in experiment [9], in [10], in [11], in [13] and in experiment [15] was inactive.
